Assay results as given in PubChem BioAssay AID2284377 (EPA ToxCast).
Results filed as inconclusive are left out. The source made the active and inactive calls. Rule for the calls: active = hit-call score of the fitted dose curve at least 0.9, where 1 is the maximum; inconclusive = response in the unintended direction; inactive = score below 0.9.

What follows are compounds tested against Estrogen receptor (Homo sapiens) (UniProt P03372) (assay: ERF_TW_NR_COA_hESR1: Eurofins (ERF) Nuclear Receptor (NR) Functional Coactivator Assay for human Estrogen Receptor alpha (ERa) Agonism).
Estrogen receptor (Homo sapiens), sequence (P03372 whole entry, looked up): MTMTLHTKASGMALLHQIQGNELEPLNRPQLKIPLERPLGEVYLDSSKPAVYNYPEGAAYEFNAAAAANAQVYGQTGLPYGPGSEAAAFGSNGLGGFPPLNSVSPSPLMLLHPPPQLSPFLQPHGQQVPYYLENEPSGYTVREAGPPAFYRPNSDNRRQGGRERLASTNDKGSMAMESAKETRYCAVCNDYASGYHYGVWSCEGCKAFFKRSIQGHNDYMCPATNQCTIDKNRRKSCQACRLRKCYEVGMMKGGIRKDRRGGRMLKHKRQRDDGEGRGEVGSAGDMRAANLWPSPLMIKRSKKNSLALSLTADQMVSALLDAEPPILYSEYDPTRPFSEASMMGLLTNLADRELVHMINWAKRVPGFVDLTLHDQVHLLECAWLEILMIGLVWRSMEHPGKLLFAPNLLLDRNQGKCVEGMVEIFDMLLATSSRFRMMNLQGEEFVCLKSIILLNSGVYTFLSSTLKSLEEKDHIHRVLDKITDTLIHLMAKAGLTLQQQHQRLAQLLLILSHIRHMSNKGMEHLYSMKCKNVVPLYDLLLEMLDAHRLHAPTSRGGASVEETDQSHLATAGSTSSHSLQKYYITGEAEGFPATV
Description: ERF_TW_NR_COA_hESR1 is a biochemical, single-readout assay that uses extracted gene-proteins in a cell-free assay. Measurements were taken 0.16 hours after chemical dosing in a 96-well plate. See ERalpha Human Estrogen NHR Functional Agonist Coactivator Assay, Panlabs.ERF_TW_NR_COA_hESR1 is an assay component calculated from the ERF_TW_NR_COA_hESR1 assay. It is designed to measure FRET using a type of binding reporter as detected by fluorescence intensity of estriol with fluorimetry technology.Data from the assay component ERF_TW_NR_COA_hESR1 was analyzed at the assay endpoint, ERF_TW_NR_COA_hESR1, in the positive analysis fitting direction relative to DMSO as the negative control and baseline of activity. Using a type of binding reporter, gain-of-signal activity can be used to understand changes in binding as they relate to gene ESR1. To generalize the intended target to other relatable targets, this assay endpoint is annotated to the nuclear receptor intended target family, where the subfamily is steroid.
Test compound and/or vehicle is incubated with the 7 nM estrogen receptor alpha (ERalpha)-LBD and coactivator peptide for 10 minutes at RT. Determination of the amount of complex formed is read spectrofluorimetrically at 520 nm/490 nm. Test compound-induced increase fluorescence by 50 percent or more (>/=50%) relative to the 1 uM Estriol response indicates possible ERalpha receptor agonist activity.
In the case of `OCC(F)(F)OC(F)(F)C(F)(F)OC(F)(F)C(F)(F)OC(F)(F)F`, the outcome is reported as “inactive”.
With `OCC(F)(F)OC(F)(F)C(F)(F)OC(F)(F)C(F)(F)OC(F)(F)CO` the AC50 was 3.43 µM (active).
With `NS(=O)(=O)C(F)(F)C(F)(F)C(F)(F)C(F)(F)C(F)(F)C(F)(F)C(F)(F)C(F)(F)F` the outcome was “inactive”.
